PubChem BioAssay (EPA / NIEHS)
Records with an inconclusive call do not appear. Calls of active or inactive are those of the source. How the source made its calls: active means hit-call score of the fitted dose curve at least 0.9, where 1 is the maximum; inconclusive means response in the unintended direction; inactive means score below 0.9.

What follows are molecules tested against human Peroxisome Proliferator-activated Receptor delta (PPARd), PPARD (gene 5467) (UniProt Q03181) (assay: ATG_PPARd_TRANS: Attagene TRANS-FACTORIAL HepG2 Assay for human Peroxisome Proliferator-activated Receptor delta (PPARd) (AID 2283002)).
Procedure: ATG_TRANS is a cell-based, multiplexed-readout assay that uses HepG2, a human liver cell line, with measurements taken at 24 hours after chemical dosing in a 24-well plate.ATG_PPARd_TRANS is one of 30 assay component(s) measured or calculated from the ATG_TRANS assay. It is designed to make measurements of mRNA induction, a form of inducible reporter, as detected with fluorescence intensity signals by Reverse transcription polymerase chain reaction (RT-PCR) and Capillary electrophoresis technology.Data from the assay component ATG_PPARd_TRANS was analyzed into 1 assay endpoint. This assay endpoint, ATG_PPARd_TRANS, was analyzed in the positive analysis fitting direction relative to DMSO as the negative control and baseline of activity. Using a type of inducible reporter, measures of mRNA for gain-of-signal activity can be used to understand the reporter gene at the transcription factor-level as they relate to the gene PPARD. Furthermore, this assay endpoint can be referred to as a primary readout, because this assay has produced multiple assay endpoints where this one serves a reporter gene function. To generalize the intended target to other relatable targets, this assay endpoint is annotated to the nuclear receptor intended target family, where the subfamily is non-steroidal.
Human liver HepG2 cells are transiently transfected with multiple reporter transcription units (MRTUs) in 6-well plates using FuGene 6 reagent (Roche; 3 ml FuGene/1 mg DNA). The MRTU constructs are regulated by a cis-regulating element (promoter). […] A major difference between the CIS and TRANS system is that in CIS activities of endogenous TFs are measured, whereas the TRANS assay evaluates changes in activities of exogenous, chimeric NR-Gal4 proteins. […] At the end of 24 hour incubation, total RNA was isolated using TriZol reagent (Invitrogen). The isolated RNA is then reverse-transcribed using oligo(dT) primer and Mo-MLV reverse transcriptase (Invitrogen) with DNAse I (Ambion) treatment for 30 min. The one-tenth of the produced cDNA was amplified by PCR using Taq DNA polymerase (Invitrogen) and two reporter sequence-specific primers. The PCR products were fluorescently labeled by primer extension with 6-arboxyfluorescein (6-FAM) 5'-labeled reporter sequence-specific primer (2 min at 95 C, 20 s at 68 C and 10 min at 72 C) and these products were digested with 5U of HpaI (New England Biolabs) for 2h at 37 C. The fragments were purified using Qiaquick PCR columns (Qiagen), analyzed on an ABI 3130xL genetic analyzer (Applied Biosystems) with peak positions identified by using a set of X-rhodamine (ROX)-labeled MapMarker1000 molecular weight standards (BioVentures). The raw capillary electrophoresis data was processed using Attagraph software (Attagene).

human Peroxisome Proliferator-activated Receptor delta (PPARd), PPARD (gene 5467), sequence (Q03181 whole entry, looked up): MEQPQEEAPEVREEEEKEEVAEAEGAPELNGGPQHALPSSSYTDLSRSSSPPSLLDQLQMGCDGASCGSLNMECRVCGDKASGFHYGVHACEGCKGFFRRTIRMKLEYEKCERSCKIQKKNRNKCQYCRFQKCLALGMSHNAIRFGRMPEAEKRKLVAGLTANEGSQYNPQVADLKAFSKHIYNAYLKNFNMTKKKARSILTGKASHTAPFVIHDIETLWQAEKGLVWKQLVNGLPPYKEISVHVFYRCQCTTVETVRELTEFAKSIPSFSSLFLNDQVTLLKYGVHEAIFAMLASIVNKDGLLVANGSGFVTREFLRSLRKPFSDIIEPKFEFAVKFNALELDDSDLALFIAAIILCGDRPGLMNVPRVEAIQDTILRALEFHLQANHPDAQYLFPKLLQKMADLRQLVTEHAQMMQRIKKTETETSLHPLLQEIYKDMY

Compound | outcome | AC50
Oc1cccc(-c2ccccc2)c1 | inactive | 
O=C(N[C@H]1CN2CCC1CC2)c1ccc2c(c1)OCCO2 | inactive | 
CC(C)(c1ccccc1)c1cc(-n2nc3ccccc3n2)c(O)c(C(C)(C)c2ccccc2)c1 | inactive | 
CCCCN(CCCCO)N=O | inactive | 
[Cl][Sn]([c]1ccccc1)([c]1ccccc1)[c]1ccccc1 |  | 0.249 µM (active)
Oc1c(Br)cc(Br)cc1Br | inactive | 
Clc1cc(C(Cl)(Cl)Cl)cnc1Cl | inactive | 
CC1(C)COP(Oc2ccccc2)OC1 | inactive | 
Nc1c(Oc2ccccc2)cc(O)c2c1C(=O)c1ccccc1C2=O | inactive | 
CCC[CH2][Sn]([Cl])([Cl])[CH2]CCC | inactive | 
O=C(Nc1ccc(Br)cc1)c1cc(Br)cc(Br)c1O | inactive | 
COc1ccc(N)cc1 | inactive | 
O=S(=O)(c1ccc(Cl)cc1)c1cc(Cl)c(Cl)cc1Cl | inactive | 
Cc1cc(-c2cc(C)c(N)c(C)c2)cc(C)c1N | inactive | 
CC(=O)C(F)(F)C(F)(F)F | inactive | 
CC(C=O)Cc1ccc2c(c1)OCO2 (stereo not given) | inactive | 
CN(C)c1ccc(N=O)cc1 | inactive | 
CCOP(=S)(OCC)OP(=S)(OCC)OCC | inactive | 
OC(Cc1ccccc1Cl)(Cn1cncn1)C1(Cl)CC1 (stereo not given) | inactive | 
Cc1cccc(OP(=O)(Oc2cccc(C)c2)Oc2cccc(C)c2)c1 | inactive | 

Compound | outcome | AC50
CCCSP(=S)(OCC)Oc1ccc(Cl)cc1Cl (stereo not given) | inactive | 
CCOP(=S)(OCC)Oc1ccc(Cl)cc1Cl | inactive | 
Nc1ccc(Br)cc1 | inactive | 
O=S(=O)(Oc1ccc(Cl)cc1)c1ccc(Cl)cc1 | inactive | 
Cc1cccc(N=Nc2ccc(N(C)C)cc2)c1 | inactive | 
CCCCCCCCCCCCN(C)C | inactive | 
FC(F)OCC(F)(F)C(F)(F)F | inactive | 
NC(=O)CCl | inactive | 
C[C@@H]1O[C@@H](O[C@H]2C[C@@H](O)[C@]3(CO)[C@H]4[C@H](O)C[C@]5(C)[C@@H](C6=CC(=O)OC6)CC[C@]5(O)[C@@H]4CC[C@]3(O)C2)[C@H](O)[C@H](O)[C@H]1O | inactive | 
CCCCOC(=O)COC(=O)c1ccccc1C(=O)OCCCC | inactive | 
COc1nn(C(=O)NS(=O)(=O)c2ccccc2OC(F)(F)F)c(=O)n1C | inactive | 
CCOC(=O)OC1=C(c2cc(C)ccc2C)C(=O)NC12CCC(OC)CC2 (stereo not given) | inactive | 
CCN(CC)C(=O)C(Cl)=C(C)OP(=O)(OC)OC | inactive | 
O=C(O)CC(O)(CC(=O)O)C(=O)O | inactive | 
O=S(=O)(F)C(F)(F)C(F)(F)C(F)(F)C(F)(F)F | inactive | 
CCCCCCCCCCCCCCC(Br)C(=O)O (stereo not given) |  | 7.74 µM (active)
Cc1cc(Cl)ccc1OC(C)C(=O)O (stereo not given) | inactive | 
CC(c1ccccc1)(c1ccc(O)cc1)c1ccc(O)cc1 | inactive | 
BrCc1ccc(Br)cc1 | inactive | 
COc1ccc([N+](=O)[O-])cc1O | inactive | 
